Rows were chosen to be rich in hits. Some 3.5% of all compounds tested hit in one or more screens of this group.
TEAD-YAP block: TEAD-YAP interaction inhibition, primary screen, TEAD-YAP interaction inhibitor project, luminescence, HEK-TIYL cells | inhibition, % at 9.12 µM | AID 1259422, 2018 | TEAD-Gal4/YAP UAS-luciferase luminescence | hit rate 1.4% among 640,000; in the data active means inhibition above about 32%;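 further: 0% = median of test compound wells and 100% = reference inhibitor wells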
FBW7 act: FBW7 E3 ligase activators, primary screen, biochemical, AlphaScreen, human | F-box/WD repeat-containing protein 7 (Homo sapiens), Q969H0 | AID 1259310, 2017 | hit rate 0.13% among 650,000 | normalized activity (activation), % at 26.1 µM | AlphaScreen FBW7–phospho-cyclin E peptide binding, activator screen; in the data active means normalized activity above about 1.9%;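 further: purified mutant Fbw7 with reduced substrate affinity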
GPR151 ag: activators of human GPR151, primary screen, cell-based, PathHunter beta-arrestin, luminescence; AID 1508602, 2020; PathHunter beta-arrestin GPR151 cells; hit rate 1% among 650,000; activation, % at 11.2 µM; in the data active means activation above about 4.9%;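 further: 0% = median of compound wells and 100% = cells with positive control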
Target sequence (Q8TDV0 whole entry, looked up): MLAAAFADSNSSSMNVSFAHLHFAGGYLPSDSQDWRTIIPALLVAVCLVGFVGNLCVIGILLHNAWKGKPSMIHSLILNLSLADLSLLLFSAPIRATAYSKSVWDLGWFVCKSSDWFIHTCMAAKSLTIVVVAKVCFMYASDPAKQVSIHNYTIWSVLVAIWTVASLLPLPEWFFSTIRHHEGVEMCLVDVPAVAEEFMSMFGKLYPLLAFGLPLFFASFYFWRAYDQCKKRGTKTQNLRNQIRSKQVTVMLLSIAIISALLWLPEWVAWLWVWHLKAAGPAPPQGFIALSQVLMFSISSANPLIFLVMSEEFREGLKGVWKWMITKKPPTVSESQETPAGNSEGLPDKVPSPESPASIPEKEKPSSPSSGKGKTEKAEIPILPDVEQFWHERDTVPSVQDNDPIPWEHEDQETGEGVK
MITF inh: MITF inhibitors, primary screen, biochemical, AlphaScreen, human; hit rate 0.91% among 650,000; inhibition, % at 2.6 µM; AID 1259374, 2018; AlphaScreen MITF homodimerization, bead proximity signal; in the data active means inhibition above about 50%;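 further: 0% = vehicle wells with protein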
* = called active by the depositor.

SMILES	TEAD-YAP block	FBW7 act	GPR151 ag	MITF inh
CC1CCCN(C(=O)c2ccc(SCc3cccc(F)c3)c([N+](=O)[O-])c2)C1 (centres undefined)	9	0	1	-6
O=[N+]([O-])c1cc2c(cc1C=Nc1ccc(O)cc1)OCO2	7	0	-2	53*
COC(=O)/C=C/CSc1nnc(-c2ccc(Cl)cc2Cl)o1	91*	0	1	13
Nc1nncn1C(=O)c1cccc(Cl)c1	5	0	1	11
O=C1C(=O)N(CCCn2ccnc2)C(c2ccco2)/C1=C(/O)c1ccc2c(c1)OCCO2 (centres undefined)	-8	0	2	3
Brc1ccc(-c2ccc(C3CCCCC3)cn2)cc1	63*	0	1	6
CC(=O)c1ccc2c(c1)C1C=CCC1C(C(=O)O)N2 (centres undefined)	5	0	-2	79*
Cc1ccc(CNC(=O)CCc2nnc(C3(c4ccc(Cl)cc4)CCC3)o2)s1	-4	0	1	5
CC1(C)CC(NC(=O)c2ncn[nH]2)CC(C)(C)N1	-2	0	0	-11
CC(C)(C)c1ccccc1Nc1ncnc2sccc12	2	0	1	-8
CCOC(=O)C1CCN(Cc2ccc(F)cc2)CC1	10	0	0	19
O=C(O)CCN1C(=O)/C(=C/C=C/c2ccco2)SC1=S	23	-2	0	20
OCCN1CCN(C2CCN(Cc3cc(Br)ccc3O)CC2)CC1	-11	0	0	53*
O=C(NCC(O)C(=O)N1CCOCC1)c1cc(Nc2ccc3[nH]ncc3c2)ccn1 (centres undefined)	4	0	-1	0
CC1=C(C(=O)OCc2ccccc2)C(c2cn(-c3ccccc3)nc2-c2ccc(F)cc2)C(C(=O)OCc2ccccc2)=C(C)N1	-9	1.9*	1	34
c1cnc2ccc(Nc3nc(NCCN4CCOCC4)c4ncn(-c5ccsc5)c4n3)cc2c1	48*	0	0	4
CCOC(=O)c1ccc(Nc2nc3ccccc3nc2Nc2ccc(C(=O)OCC)cc2)cc1	-5	1	1	-5
Cc1ccnc(NC(=O)/C=C/c2cccs2)c1	55*	1	-6	16
NC(C(=O)N1CCC(Nc2ccc3cnccc3c2)CC1)c1ccc(-c2ccccc2)cc1 (centres undefined)	-18	0	-1	-12
Fc1ccccc1Nc1nc(N2CCOCC2)c2ccccc2n1	4	0	0	-13
CSc1ccc(CN2CCN(S(C)(=O)=O)CC2)cc1	47*	0	-1	-5
COc1ccc(/C=N/NC(=O)c2cccnc2)cc1Cn1cnc([N+](=O)[O-])n1	45*	0	0	11
CNc1c([N+](=O)[O-])cc(C(=O)O)cc1[N+](=O)[O-]	5	0	0	-7
CCOC(=O)c1ccc(Nc2cc(OC)c([N+](=O)[O-])nc2[N+](=O)[O-])cc1	67*	1	-1	25
COc1ccc(-c2cc(C(F)(F)F)n3nc(C(=O)NC(C)(C)CC(C)(C)C)cc3n2)cc1OC	-11	0	-1	-8
SMILES	TEAD-YAP block	FBW7 act	GPR151 ag	MITF inh
c1ccc(-c2ncc(-c3ccncn3)c(-c3cccnc3)n2)nc1	-7	0	-1	19
Cc1cc(=O)[nH]c(N/N=C/c2cc(C)c(/C=N/Nc3nc(C)cc(=O)[nH]3)cc2C)n1	-2	0	0	2
COc1ccc(C(=O)Nn2c(SCC(=O)NCc3ccco3)nc3ccccc3c2=O)cc1	75*	0	0	-10
COc1cccc2cc(-c3cn4ccccc4n3)c(=O)oc12	42*	0	-6	7
CCOC(=O)c1c(C)[nH]c(C)c1C(=O)COC(=O)c1cccc2ccccc12	0	0	2	6
COc1ccc(C)cc1S(=O)(=O)N(C)CC(=O)Nc1ccccc1F	-1	0	3	-2
COCCCn1c(=O)[nH]c2ncc(-c3ccc(OC)cc3)nc21	-3	0	1	-12
CCc1n[n+](CC(=O)c2ccc3c(c2)OCCO3)c(N)s1	63*	0	-8	-10
COc1cc(OC)c(C(=O)NCc2ccc(Cl)cc2)cc1OC	-3	0	-1	-10
Nc1nccc(-c2ccc3nc(C4COc5ccc(C(=O)NCCc6cccs6)cc5C4)[nH]c3c2)n1 (centres undefined)	20	24*	-1	-8
NC(=O)C1CCCc2c1[nH]c1ccc(Cl)cc21 (centres undefined)	7	0	1	15
CC(C)n1c(Nc2ccncc2)nc2c(Nc3ccc(Oc4ccccc4)cc3)ncnc21	45*	0	-1	19
C/C(=N\NC(=O)c1cc(C)nc2ccccc12)c1ccccc1O	53*	-1	2	-20
COC(=O)c1sc(S(=O)(=O)Oc2ccc(C(C)=O)cc2)c(C(=O)OC)c1C	0	0	-2	-2
O=C(N/N=C/c1ccccc1)c1n[nH]c2c1CCCC2	69*	0	0	8
S=C(N=P(c1ccccc1)(N1CCOCC1)N1CCOCC1)N1CCOCC1	0	0	-2	7
CCCCNC(=O)c1c(Cl)nc(Cl)c([N+](=O)[O-])c1Cl	45*	0	-1	0
COc1cc(S(=O)(=O)N(Cc2ccccc2F)C2CCCC2)ccc1-n1cnnn1	67*	0	1	-5
O=C(c1ccccc1)N1CCN(CCCc2ccccc2)CC1	-18	0	2	31
COc1cc(OC)c(OC)cc1/C=C1\C(=O)NC(=S)N(c2cccc(F)c2)C1=O	6	0	-2	54*
CN1CCN(CC(=O)c2cccs2)CC1	-4	0	-1	34
c1ccc(-n2cccn2)c(Nc2ccnc(Nc3ccc(N4CCOCC4)cc3)c2)c1	40*	0	3	6
NC(=O)c1ccccc1Nc1cc(NC(=O)Cc2ccc([N+](=O)[O-])cc2)ncc1C(F)(F)F	96*	0	1	2
CCCCNc1nc2ccccc2c2nc(-c3ccncc3)nn12	-4	0	0	-5
O=C1OC(c2ccc(Cl)c(Cl)c2)=N/C1=C\c1cccc(Br)c1	-3	0	0	5
Cn1cc(-c2ccc3cnc(Nc4ccc(-n5cnc(N6CCOCC6)n5)cc4)nc3c2C2CC2)cn1	81*	0	-1	3
COc1cc(Nc2nc(NC3CCC(O)CC3)nc3c2ncn3Cc2ccc(C(F)(F)F)cc2)cc(OC)c1OC (centres undefined)	47*	0	1	7
CCOc1ccc(OC)cc1/C=N/NS(=O)(=O)c1ccc(Cl)cc1	65*	0	0	11
CN(C)c1ccc(NC(=O)CCCn2cccc2)cc1	-65	0	0	27
Cc1ccc(NC2=C([N+](=O)[O-])C(=O)c3ccccc32)cc1C	-5	0	-2	12

Source: PubChem BioAssay (The Scripps Research Institute Molecular Screening Center)
